Sampled rows, rich in hits. Any-hit rate of the full collection: about 1.7%.
SUMO1-SIM PPI – SUMO1-SIM interaction modulation. P63165. AID 602429. SUMO1 binding to a labelled peptide, TR-FRET, 1 h. hit rate 0.33% among 360,000. inhibition, % at 20 µM; in the data active = inhibition above about 37%
ATG4B inh – ATG4B (human) cysteine protease inhibition; hit rate 0.51% among 340,000; ATG4B cleavage of LC3-PLA2, NBD-HPC fluorescence, 1 h; inhibition, % at 8.33 µM
Neddylation inh – blocks human cullin neddylation | hit rate 0.58% among 360,000 | inhibition, % at 25 µM | P61081+Q13564 | AID 651699 | TR-FRET cullin neddylation, biochemical; in the data active = inhibition above about 36%
Rin1-Abl PPI inh – inhibitors of human Rin1-Abl protein interaction | hit rate 0.4% among 360,000 | inhibition, % at 7.35 µM | P00519+Q13671 | TR-FRET Rin1/Abl binding, biochemical; in the data active = inhibition above about 5%, passing the limit was not always enough
Target sequence (P00519 whole entry, looked up): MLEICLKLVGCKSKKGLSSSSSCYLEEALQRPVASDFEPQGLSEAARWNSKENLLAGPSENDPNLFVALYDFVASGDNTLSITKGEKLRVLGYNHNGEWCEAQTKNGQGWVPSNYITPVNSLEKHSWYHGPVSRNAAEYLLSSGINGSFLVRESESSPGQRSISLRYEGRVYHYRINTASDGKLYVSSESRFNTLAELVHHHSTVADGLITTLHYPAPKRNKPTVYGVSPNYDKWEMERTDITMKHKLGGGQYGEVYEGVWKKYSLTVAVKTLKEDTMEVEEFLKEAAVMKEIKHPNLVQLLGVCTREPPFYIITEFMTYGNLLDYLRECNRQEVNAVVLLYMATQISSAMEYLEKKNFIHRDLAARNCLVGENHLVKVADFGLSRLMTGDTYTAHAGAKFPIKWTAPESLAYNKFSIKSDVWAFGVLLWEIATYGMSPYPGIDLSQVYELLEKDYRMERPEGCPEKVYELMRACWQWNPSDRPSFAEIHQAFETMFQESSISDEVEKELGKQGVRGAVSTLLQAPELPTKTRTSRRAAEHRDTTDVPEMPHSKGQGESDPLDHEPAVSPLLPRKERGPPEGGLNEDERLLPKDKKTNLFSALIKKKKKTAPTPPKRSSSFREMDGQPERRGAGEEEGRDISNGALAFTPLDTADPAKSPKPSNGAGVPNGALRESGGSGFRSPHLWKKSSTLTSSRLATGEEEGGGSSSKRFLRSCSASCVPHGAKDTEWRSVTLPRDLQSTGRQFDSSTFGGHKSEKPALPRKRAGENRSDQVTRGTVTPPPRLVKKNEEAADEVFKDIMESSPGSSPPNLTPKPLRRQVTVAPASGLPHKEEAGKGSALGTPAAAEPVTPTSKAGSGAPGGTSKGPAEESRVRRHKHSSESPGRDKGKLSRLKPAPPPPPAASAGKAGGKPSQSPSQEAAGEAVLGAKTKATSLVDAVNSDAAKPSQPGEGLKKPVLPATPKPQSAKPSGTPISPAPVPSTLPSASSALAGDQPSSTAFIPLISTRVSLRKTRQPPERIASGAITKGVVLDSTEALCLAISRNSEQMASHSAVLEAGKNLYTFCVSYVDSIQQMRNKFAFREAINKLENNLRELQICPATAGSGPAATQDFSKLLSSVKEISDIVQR
Target sequence (Q13671 whole entry, looked up): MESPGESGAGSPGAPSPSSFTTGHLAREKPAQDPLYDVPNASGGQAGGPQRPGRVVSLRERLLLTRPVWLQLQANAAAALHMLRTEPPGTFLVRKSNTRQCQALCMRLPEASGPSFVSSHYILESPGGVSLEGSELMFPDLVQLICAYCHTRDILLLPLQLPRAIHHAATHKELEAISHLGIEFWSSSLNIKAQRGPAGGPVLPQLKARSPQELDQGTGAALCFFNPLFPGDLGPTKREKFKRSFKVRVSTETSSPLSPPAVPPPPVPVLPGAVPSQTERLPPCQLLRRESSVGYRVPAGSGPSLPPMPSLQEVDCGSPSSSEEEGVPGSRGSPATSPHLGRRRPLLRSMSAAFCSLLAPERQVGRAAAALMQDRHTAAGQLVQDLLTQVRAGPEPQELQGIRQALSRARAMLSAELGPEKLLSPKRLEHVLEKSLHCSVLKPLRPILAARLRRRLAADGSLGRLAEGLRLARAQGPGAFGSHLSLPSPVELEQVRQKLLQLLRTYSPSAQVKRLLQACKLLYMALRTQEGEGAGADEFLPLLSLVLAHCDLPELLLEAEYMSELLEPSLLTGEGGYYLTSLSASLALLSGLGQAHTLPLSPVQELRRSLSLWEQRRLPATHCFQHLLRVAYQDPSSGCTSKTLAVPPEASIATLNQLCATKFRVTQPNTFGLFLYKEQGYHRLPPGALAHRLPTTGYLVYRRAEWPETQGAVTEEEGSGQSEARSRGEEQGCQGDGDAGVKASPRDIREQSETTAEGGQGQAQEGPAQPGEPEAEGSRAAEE
Neddyl inh conf – cullin neddylation inhibition, confirmation; shares compounds with Neddylation inh; TR-FRET cullin neddylation biochemical assay; calls only at 25 µM; hit rate 13% among 1,800; AID 652217;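 note: neddylation substrate is the cullin 1 ring ligase complex with SKP2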
* marks the source's active call; other numbers are inactive results; i = inactive; nt = no result given; + = active, no number. Cut-off read from the data, not from the text of the source, unless noted: active = inhibition above about 40%; inactive = the rest.

SMILES	SUMO1-SIM PPI	ATG4B inh	Neddylation inh	Rin1-Abl PPI inh	others
O=C(NCc1cccc(C(F)(F)F)c1)c1cc(Cl)ccc1Cl	-0.1	0.7	-13.1	-2.4
CCC1CCCN1Cn1cnc2c([nH]c3ccccc32)c1=O (centres undefined)	-3.1	1.4	40.6*	-0.7	Neddyl inh conf=i
Cc1nc(Nc2ccc(Cl)cc2Cl)sc1C(=O)Nc1ccccc1	2.7	-7.0	i	-2.8
COc1ccc2[nH]c(C(=O)O)c(NS(=O)(=O)c3ccc(OC)c(OC)c3)c2c1	11.0	-19.1	44.4*	0.5	Neddyl inh conf=+
Cc1cc2n(n1)C(c1ccc(O)cc1)Nc1ccccc1-2 (centres undefined)	3.3	-8.8	42.3*	6.2	Neddyl inh conf=i
COc1ccc(NS(=O)(=O)c2cccc(C(=O)N/N=C/c3ccc(O)cc3)c2)cc1	62.5*	-1.4	42.6*	0.0	Neddyl inh conf=i
COc1cc(C=NNC(=O)c2ccc(NS(=O)(=O)c3cccs3)cc2)cc(Br)c1O	11.6	-3.9	50.2*	3.1	Neddyl inh conf=+
COc1ccc(/C=C/c2nnc(NC(C)=O)s2)cc1	-25.8	-7.1	43.1*	-3.9	Neddyl inh conf=i
O=C(CCn1cnc2ccccc21)N/N=C/c1ccccc1O	3.8	-7.0	40.8*	-0.9	Neddyl inh conf=i
O=C1NN(c2ccccc2)C(=O)/C1=C/c1ccc(-c2ccc(Cl)c(C(=O)O)c2)o1	20.0	1.3	3.0	2.5
c1ccc(-c2oc3ncnc(NCCCN4CCOCC4)c3c2-c2ccccc2)cc1	-10.4	-14.8	52.3*	-6.5	Neddyl inh conf=+
Cc1ccc(C(=O)Nc2nnc(CC(=O)N/N=C/c3ccncc3)s2)cc1	5.6	-6.9	13.7	3.2
O=C(NC1CCCC1)c1cc2nc(-c3ccco3)cc(C(F)(F)F)n2n1	-12.1	10.3	55.4*	-1.0	Neddyl inh conf=i
Cc1ccc2c3c([nH]c2c1)C(=O)CC(C)(C)S3	-3.5	-14.6	46.0*	0.7	Neddyl inh conf=i
NC(=O)C1CCN(C(=O)c2cc3c(s2)CCCCC3)CC1	2.3	16.3	-20.2	1.1
O=Cc1ccc(Sc2nnc(-c3ccccc3)o2)c([N+](=O)[O-])c1	-17.2	48.6*	14.5	-3.1
CC(C)(C)NC(=O)C(C1CC1)n1c(=O)c(-c2ccccc2)nc2ccccc21 (centres undefined)	-11.1	nt	nt	nt
O=C(NC1CCN(Cc2ccccc2)CC1)C(NS(=O)(=O)c1cccc2nsnc12)c1ccccc1 (centres undefined)	-21.5	-11.0	-27.7	0.9
CC(C)N1CCCC(C)(C(=O)Nc2nc3ccccc3[nH]2)C1 (centres undefined)	-2.5	nt	-4.6	-3.1
COc1ccc(NS(=O)(=O)c2cc(N)ccc2N2CCCC2)cc1	0.2	-11.2	24.5	4.4
CCCCOc1ccc(S(=O)(=O)NC(=O)C2(C)CCN2C(=O)CCc2ccccc2)cc1 (centres undefined)	4.3	nt	5.2	0.9
CC(C)=CCC[C@H](C)C[C@@H]1Cc2[nH][nH]c(=O)c2[C@H](c2ccc(F)cc2)O1	4.6	nt	-1.2	nt
CC(C)CN(C(=O)COc1ccccc1C(=O)NCc1ccccc1)C1CCS(=O)(=O)C1 (centres undefined)	-2.5	nt	-3.6	1.3
NS(=O)(=O)c1ccc(-c2ccc(/C=N/Nc3ccc(C(=O)O)cc3)o2)cc1	-11.9	-11.1	43.2*	-3.0	Neddyl inh conf=i
CCc1ccccc1NC(=O)CNC(=O)c1cc(C2CC2)nc2c1cnn2C(C)C	-2.2	-1.0	59.9*	0.8
SMILES	SUMO1-SIM PPI	ATG4B inh	Neddylation inh	Rin1-Abl PPI inh	others
O=C(NNC(=O)c1cc(Br)ccc1O)c1csc(N2CCOCC2)n1	8.4	3.2	-5.0	10.5*
Cc1ccc(C(=O)N2CCC2(C)C(=O)NC(C)C)cc1 (centres undefined)	-3.8	nt	2.2	-0.2
O=C(NC1CCCCC1)c1cnn2c(C(F)(F)F)cc(-c3ccco3)nc12	-9.8	4.2	42.5*	-1.1	Neddyl inh conf=+
CN1C=CC(C(C(N)=O)c2ccccc2)c2ccccc21 (centres undefined)	0.0	nt	10.4	0.7
COc1ccc(CC(=O)OCC(=O)Nc2ccc(F)cc2)cc1	-6.5	-4.4	3.0	1.2
COc1ccc(NC(=O)C(c2ccccc2)n2c(=O)c(-c3ccco3)nc3ccccc32)cc1 (centres undefined)	-9.1	nt	10.4	nt
CCc1nn2c(=O)cc(COc3ccc(/C=C4\C(=N)N5N=C(CC(C)C)SC5=NC4=O)cc3)nc2s1	nt	-2.7	nt	nt
Cc1ccsc1/C=N/Nc1nc(Cl)c(Cl)cc1Cl	-3.4	-1.5	39.2*	0.1	Neddyl inh conf=i
O=C(NC1CCSc2ccccc21)c1cccc(OC(F)F)c1 (centres undefined)	1.8	6.6	-3.8	3.3
O=C(COc1ccc(/C=N/NC(=O)c2ccncc2)cc1)Nc1ccc([N+](=O)[O-])cc1	42.1*	-2.9	36.1	2.0

Screens deposited in PubChem by several laboratories.
